Screening data as filed in PubChem BioAssay.
Compounds with a hit are over-represented: about 2.3% of the library has one in this group of screens.
697 NFkB inh: inhibitors of the PMA/ionomycin-induced NF-kB reporter in 697 B cells | inhibition, % at 4 µM | 697 B-cell NF-kB luciferase reporter, 16 h | AID 435022 | 0.33% of 330,000 active; in the data active = inhibition above about 35%
aSyn UTR inh: 5' untranslated region of α-synuclein, MLPCN primary screen. alpha-synuclein 5'UTR reporter, inhibitor activity. inhibition, % (tested at 7.5 µM). 0.82% of 300,000 active; in the data active = inhibition above about 60%; inconclusive = no clear call, values can overlap the other calls;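 also: H4 neuroglioblastoma cells stably carrying SNCA 5'UTR luciferase fusion; 0% = DMSO wells and 100% = positive control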
TAG inh: reduces triacylglycerol accumulation in H9c2 cells. Nile Red lipid (TAG) fluorescence; cells loaded with 200 µM oleic acid. AID 651582. 0.66% of 230,000 active. inhibition, % at 12.5 µM;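 active = pattern-corrected inhibition of lipid staining of at least 50% with the nuclear-stain viability signal not falling by more than 50%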;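 also: 0% = DMSO wells and 100% = triacsin C control wells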
Jurkat NFkB inh: inhibitors of the PMA/ionomycin-induced NF-kB reporter in Jurkat cells | 0.53% of 330,000 active | inhibition, % at 4 µM | AID 435003 | PMA/ionomycin-induced NF-kB luciferase reporter, luminescence; in the data active = inhibition above about 50%
Shn3 inh set2: reduces Shn3 3'UTR luciferase signal in osteoblasts; Clone20 osteoblast Shn3 3'UTR firefly luciferase, 24 h; inhibition, % at 12.5 µM; 0.52% of 360,000 active;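 active = mean inhibition of at least 75% with every replicate also reaching 75%; inconclusive = mean inhibition at least 75% but some replicate below; inactive = mean inhibition below 75%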;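 also: 0% = median of neutral control wells and 100% = pilot-screen positive control compound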
Gli-Sufu antag: antagonists of Gli-Sufu signaling; inhibition, % at 5 µM; Sufu-KO-LIGHT fibroblasts, Gli luciferase reporter luminescence; AID 588413; 0.74% of 340,000 active;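 active = inhibition above about 55%, limit read from the data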;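 also: 0% = DMSO-treated cells and 100% = wells with medium but no cells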
* = called active by the depositor.

COc1ccc(Cl)c(Cn2c(NCc3ccco3)nc3c2c(=O)n(C)c(=O)n3C)c1 was read as 697 NFkB inh -8.4, TAG inh -27.5, Jurkat NFkB inh 11.1, Shn3 inh set2 67.6 and Gli-Sufu antag 70.2*.
`Nc1cccc(Oc2ccc3c(c2)C(=O)N(CCO)C3=O)c1` gave TAG inh 3.0, Shn3 inh set2 0.5 and Gli-Sufu antag 3.2.
`COc1cc(C(=O)NCCC(=O)NCc2ccc3c(c2)OCO3)cc(OC)c1OC` gave 697 NFkB inh 5.8, aSyn UTR inh 17.9, Jurkat NFkB inh -0.3, Shn3 inh set2 -1.6 and Gli-Sufu antag -17.0.
C=CCOC(=O)C1=C(C)N=C2SCCC(=O)N2C1c1cccs1 (stereo not drawn) was read as 697 NFkB inh 0.8, aSyn UTR inh 12.2, TAG inh -9.9, Jurkat NFkB inh 2.8, Shn3 inh set2 92.3* and Gli-Sufu antag 7.7.
`Cc1cccc(CS(=O)(=O)c2nnc([C@H](Cc3ccccc3)NC(=O)OC(C)(C)C)o2)c1` gave 697 NFkB inh -4.3, aSyn UTR inh -12.1, Jurkat NFkB inh 23.6, Shn3 inh set2 96.9* and Gli-Sufu antag 2.5.
`CS(=O)(=O)c1ccc(C(=O)OCC(=O)NC23CC4CC(CC(C4)C2)C3)cc1[N+](=O)[O-]` gave 697 NFkB inh 9.8, aSyn UTR inh 1.1, Jurkat NFkB inh -5.6, Shn3 inh set2 67.5 and Gli-Sufu antag -2.2.
`Cc1ccc(NC(=O)Nc2cccc(F)c2)nc1` gave 697 NFkB inh -99.1, aSyn UTR inh -176.4, Jurkat NFkB inh -96.3, Shn3 inh set2 -123.2 and Gli-Sufu antag -50.5.
`COc1ccccc1CNC(=O)CCNS(=O)(=O)c1ccc2[nH]c(=O)oc2c1` gave 697 NFkB inh -47.2, aSyn UTR inh -21.3, Jurkat NFkB inh -12.1, Shn3 inh set2 -6.8 and Gli-Sufu antag 56.9*.
For c1cc2c(cc1C1CCCCC1)c1c3n2CCCNC3CCC1 (stereo not drawn) the results were 697 NFkB inh 12.5, aSyn UTR inh 86.7*, TAG inh 76.8*, Jurkat NFkB inh 6.5, Shn3 inh set2 -2.1 and Gli-Sufu antag 14.3.
Screening Cc1ccc(O)c(-c2cc(-c3ccccc3C)[nH]n2)c1 returned 697 NFkB inh -5.6, aSyn UTR inh -36.6, TAG inh -8.6, Jurkat NFkB inh 14.0, Shn3 inh set2 -21.3 and Gli-Sufu antag -7.6.
Screening On1onc2c3cc(-c4ccccc4)nc3ccc21 returned 697 NFkB inh -139.6, Jurkat NFkB inh -9.2, Shn3 inh set2 70.0 and Gli-Sufu antag 64.8*.
For O=C(Cn1ccc([N+](=O)[O-])n1)Nc1nccs1 the results were 697 NFkB inh 12.7, aSyn UTR inh 9.8, Jurkat NFkB inh 3.2, Shn3 inh set2 0.0 and Gli-Sufu antag 7.5.
`CCN(CC)c1ncnc2c1ncn2[C@H]1CN(Cc2ccco2)C[C@@H](CO)O1` gave TAG inh 1.0 and Shn3 inh set2 -11.6.
`O=C(Nc1ccc(Cl)cc1F)C1CCN(S(=O)(=O)c2cccc3nonc23)CC1` gave 697 NFkB inh -4.0, aSyn UTR inh -8.1, Jurkat NFkB inh 2.5, Shn3 inh set2 -5.4 and Gli-Sufu antag 3.8.
Screening Cc1ccc(-n2nc3c([n+]2[O-])CCc2c-3no[n+]2[O-])cc1 returned 697 NFkB inh -20.2, aSyn UTR inh -140.5, Jurkat NFkB inh 42.0, Shn3 inh set2 89.9* and Gli-Sufu antag 1.5.
`Cc1ccccc1C(=O)Nc1nnc(-c2ccco2)s1` gave 697 NFkB inh -167.3, aSyn UTR inh 65.1*, TAG inh -14.1, Jurkat NFkB inh -17.9, Shn3 inh set2 0.5 and Gli-Sufu antag -55.3.
Screening CCOC1=C2[C@H](c3ccc(CC)cc3)N(S(=O)(=O)c3ccc(C)cc3)C[C@H]2C(C#N)(C#N)C(C#N)(C#N)C1 returned Shn3 inh set2 95.5*.
`O=Cc1cccc(Oc2ncccn2)c1` gave 697 NFkB inh -7.6, aSyn UTR inh 11.0, TAG inh -0.4, Jurkat NFkB inh -2.7, Shn3 inh set2 -7.6 and Gli-Sufu antag 19.5.
For C=C1C(=O)C23CCC4C(C)(C(=O)OC)CCCC4(C)C2CCC1(O)C3 (stereo not drawn) the results were TAG inh 117.4, Shn3 inh set2 96.0* and Gli-Sufu antag 43.8.
Screening O=C(Nc1ccc(Oc2ccc(NC(=O)Nc3ccc([N+](=O)[O-])cc3)cc2)cc1)Nc1ccc([N+](=O)[O-])cc1 returned 697 NFkB inh 10.6, aSyn UTR inh 90.7*, Jurkat NFkB inh 31.5, Shn3 inh set2 81.9 and Gli-Sufu antag 20.2.
For CC1(C)CC(=O)C2=C(C1)OC1=C(C(=O)CC(C)(C)C1)C2c1ccc(O)cc1O the results were 697 NFkB inh 15.1, aSyn UTR inh -11.1, Jurkat NFkB inh -3.5, Shn3 inh set2 93.8* and Gli-Sufu antag -0.3.
For Cc1ccc(C)c2c1c1ccccc1n2C the results were 697 NFkB inh 3.4, aSyn UTR inh 3.8, TAG inh 1.4, Jurkat NFkB inh 12.5, Shn3 inh set2 1.1 and Gli-Sufu antag 2.8.
CC(=O)Nc1nc(C)c(-c2csc(Nc3cccc(C(C)=O)c3)n2)s1 was read as 697 NFkB inh 12.2, aSyn UTR inh 26.5, Jurkat NFkB inh 7.9, Shn3 inh set2 86.3* and Gli-Sufu antag 0.2.
C[C@@H]1CN([C@H](C)CO)C(=O)CCCn2nncc2CO[C@H]1CN(C)S(=O)(=O)c1ccc(Cl)cc1 was read as TAG inh 3.6 and Shn3 inh set2 9.4.
CCOc1ccc(NC(=O)CSc2nnc(-c3ccccc3Cl)n2Cc2ccco2)cc1 was read as 697 NFkB inh 16.1, TAG inh 11.0, Jurkat NFkB inh 16.2, Shn3 inh set2 7.9 and Gli-Sufu antag -4.4.
CC(C)OC(=O)c1cc(NC(=S)Nc2ccc([N+](=O)[O-])cc2)cc(C(=O)OC(C)C)c1 was read as 697 NFkB inh 9.8, aSyn UTR inh 35.7, TAG inh 16.4, Jurkat NFkB inh -7.1, Shn3 inh set2 7.7 and Gli-Sufu antag -2.0.
Screening Cc1c(C#N)c(N=CN(C)C)c(C(=O)c2ccc(Br)cc2)n1-c1ccc(Cl)cc1 returned 697 NFkB inh -3.7, aSyn UTR inh 23.2, Jurkat NFkB inh -17.9, Shn3 inh set2 -4.1 and Gli-Sufu antag 12.9.
Screening COc1ccc(CCN=C(N)Nc2nc(C)cc(C)n2)cc1 returned 697 NFkB inh -20.9, aSyn UTR inh 19.6, TAG inh -9.5, Jurkat NFkB inh -11.2, Shn3 inh set2 12.4 and Gli-Sufu antag 39.1.
For Cc1ccc(CSc2nnc(SCC(=O)N/N=C/c3ccc(C(=O)O)cc3)s2)cc1 the results were 697 NFkB inh 27.5, aSyn UTR inh 69.5*, TAG inh -29.5, Jurkat NFkB inh -26.3, Shn3 inh set2 -8.8 and Gli-Sufu antag -19.5.
